# According to PubChem BioAssay AID1745853 (National Center for Advancing Translational Sciences (NCATS), 2022):
# Hit rate of the full screen: of about 25,000 compounds, about 970 (3.9%) were called active. Another 8% or so got no clear call; they are omitted. No rule for the calls is given here. For the sample, actives were picked, then their nearest neighbours and some compounds at random.
# Key:
# Assay in all cases: Primary Screen for Target Class Profiling of Small Molecule Inhibitors of Methyltransferases
# [1] = target: Catechol O-methyltransferase (Homo sapiens) (UniProt P21964); settings: purified enzyme, MTase-Glo SAH luminescence; activity change, negative = inhibition: at 40 µM, stronger effect = lower value; outcome: 40 uM
# Source text: (§1) PI: Matthew D. Hall Ph.D. and Quinlin M. Hanson Ph.D.
# (§2) National Center for Advancing Translational Sciences (NCATS)
# (§3) National Institute of Health (NIH), Rockville, MD
# (§4) Target class profiling (TCP) is a chemical biology approach amenable to investigating understudied biological targets. TCP is achieved by developing a generalizable assay platform and applying it to screen a curated set of compound libraries against representative members of a target class. Small molecule methyltransferases (SMMTase) are a subclass of methyltransferase that act on metabolites to modulate signaling pathways, metabolize xenobiotics, or balance the available methyl pool. We screened four curated libraries totaling 27,574 unique compounds against the SMMTases nicotinamide N-methyltransferase (NNMT), phenylethanolamine N-methyltransferase (PNMT), histamine N-methyltransferase (HNMT), glycine N-methyltransferase (GNMT), catechol O-methyltransferase (COMT), and guanidinoacetate N-methyltransferase (GAMT). The data generated by this TCP can be leveraged for informed tool molecule development. For example, in the associated publication we identified a chemotype of HNMT-selective inhibitors. Additionally, we identified a putative SMMTase-selective inhibitor with potential as a tool molecule for studying broader methyltransferase biology.
# (§5) High-through put screening assays were developed at the National Center for Advancing Translational Science (NCATS) for the enzymes NNMT, PNMT, HNMT, GNMT, COMT, and GAMT. Enzymatic activity was measured as a function of SAM cofactor conversion using the MTase Glo kit (Promega) for all enzymes. All assays were performed in 1536-well format with substrates and SAM concentrations at KM values. Enzyme concentration and assay timing were optimized for 10-20% SAM conversion. Initial screening of 27,574 compounds was done as single-point assays using the highest compound concentration (40 uM). […] These compounds were replated in 11-point dose response and assayed against NNMT, PNMT, HNMT, GNMT, COMT, GAMT, and a counter-assay. The IC50 and efficacy (maximal response) values were determined for each dose-response curve. These values are also accounted for in the area under the curve (AUC) values.
# (§6) PROTOCOL TABLE (as described by Inglese J, Shamu CE and Guy RK. 2007)
# (§7) SEQUENCE No. (e.g., 1, 2, 3, etc.); […] (e.g., Cells, Incubation, Reagent, etc.); VALUE; DESCRIPTION.
# (§8) 1; Reagent; 2 uL; SMMTase Enzyme (2x) in reaction buffer, columns 1- 48.
# (§9) 2; Reagent; 1 uL; SAM (4x) in reaction buffer, columns 1-48.
# (§10) 3; Controls; 23 nL; DMSO in column 4; sinefungin in DMSO (0 uM - 40 uM) in 7-point 1:2 dilution series (n = 2) in column 2.
# (§11) 4; Compounds; 23 nL; Columns 5-48.
# (§12) 5; Reagent; 1 uL; Substrate (4x) in reaction buffer, columns 2-48.
# (§13) 6; Time; 20-30 min; Incubation.
# (§14) 7; Reagent; 1 uL; MTase-Glo reagent (5X), columns 1-48.
# (§15) 8; Time; 30 min; Incubation.
# (§16) 9; Reagent; 5 uL; MTase-Glo Detection reagent, columns 1-48.
# (§17) 10; Time; 30 min; Incubation, luminescence evolution.
# (§18) 11; Detection; Luminescence; ViewLux uHTS Microplate Imager (PerkinElmer).
# (§19) NOTES (numbers refer to Sequence numbers above)
# (§20) 1, 2, 5. White Medium Binding Greiner 1536-well plates (Cat #789175-F, Greiner Bio-One, Monroe, NC); Reaction buffer: 50 mM Tris, pH 8.0, 3 mM MgCl2, 1 mM EDTA, 50 mM NaCl, 1 mM DTT, and 0.1 mg/mL BSA. Evaporation was prevented by covering assay plates with metal lids containing holes to allow gas diffusion.
# (§21) 1. Six SMMTase were profiled: HNMT, GNMT, PNMT, COMT, NNMT, GAMT
# (§22) 5. The corresponding substrate was used for each enzyme: HNMT - 5.3 uM Histamine; GNMT - >500 uM Glycine; PNMT - 16.2 uM Norephinephrine; COMT - 13.7 uM Norephinephrine; NNMT - 3.8 uM Nicotinamide; GAMT - 2.5 uM Guanidinoacetate.6, 8, 10. Room temperature
# (§23) 6. Final reaction conditions: 10 nM COMT, 5 uM SAM, 15 uM norepinephrine, 50 mM Tris, pH 8.0, 3 mM MgCl2, 1 mM EDTA, 50 mM NaCl, 1 mM DTT, and 0.1 mg/mL BSA; refer to tables 2 and S1 for specific timing.
# 8. […]
# [2] = target: Glycine N-methyltransferase (Homo sapiens) (UniProt Q14749); settings: purified enzyme, MTase-Glo SAH luminescence; measured here: GNMT inhibition; at 40 µM; stronger effect = lower value
# Source text: as §1, §2, §3, §4, §5, §6, §7, §8, §9, §10, §11, §12, §13, §14, §15, §16, §17, §18, §19, §20, §21, §22, §23
# 8. […]
# [3] = target: Guanidinoacetate N-methyltransferase (Homo sapiens) (UniProt Q14353); settings: purified enzyme, MTase-Glo SAH luminescence; measured here: GAMT inhibition; at 40 µM; stronger effect = lower value
# Source text: as §1, §2, §3, §4, §5, §6, §7, §8, §9, §10, §11, §12, §13, §14, §15, §16, §17, §18, §19, §20, §21, §22, §23
# 8. […]
# [4] = target: Histamine N-methyltransferase (Homo sapiens) (UniProt P50135); settings: purified enzyme, MTase-Glo SAH luminescence; measured here: HNMT inhibition; at 40 µM; stronger effect = lower value
# Source text: as §1, §2, §3, §4, §5, §6, §7, §8, §9, §10, §11, §12, §13, §14, §15, §16, §17, §18, §19, §20, §21, §22, §23
# 8. […]
# [5] = target: Nicotinamide N-methyltransferase (Homo sapiens) (UniProt P40261); settings: purified enzyme, MTase-Glo SAH luminescence; measured here: NNMT inhibition; at 40 µM; stronger effect = lower value
# Source text: as §1, §2, §3, §4, §5, §6, §7, §8, §9, §10, §11, §12, §13, §14, §15, §16, §17, §18, §19, §20, §21, §22, §23
# 8. […]
# [6] = target: Phenylethanolamine N-methyltransferase (Homo sapiens) (UniProt P11086); settings: purified enzyme, MTase-Glo SAH luminescence; measured here: PNMT inhibition; at 40 µM; stronger effect = lower value
# Source text: as §1, §2, §3, §4, §5, §6, §7, §8, §9, §10, §11, §12, §13, §14, §15, §16, §17, §18, §19, §20, §21, §22, §23
# 8. […]
# % is scaled to controls: 0 for no effect and ±100 for the full control effect.
# Catechol O-methyltransferase (Homo sapiens), sequence (P21964 whole entry, looked up): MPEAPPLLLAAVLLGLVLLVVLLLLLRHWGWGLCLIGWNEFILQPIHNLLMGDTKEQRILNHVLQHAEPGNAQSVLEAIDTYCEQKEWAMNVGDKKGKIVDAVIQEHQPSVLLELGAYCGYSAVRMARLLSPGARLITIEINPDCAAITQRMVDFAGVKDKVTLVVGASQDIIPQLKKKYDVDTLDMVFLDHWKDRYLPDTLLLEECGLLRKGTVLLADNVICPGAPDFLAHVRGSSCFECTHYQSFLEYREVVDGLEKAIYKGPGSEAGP
# Nicotinamide N-methyltransferase (Homo sapiens), sequence (P40261 whole entry, looked up): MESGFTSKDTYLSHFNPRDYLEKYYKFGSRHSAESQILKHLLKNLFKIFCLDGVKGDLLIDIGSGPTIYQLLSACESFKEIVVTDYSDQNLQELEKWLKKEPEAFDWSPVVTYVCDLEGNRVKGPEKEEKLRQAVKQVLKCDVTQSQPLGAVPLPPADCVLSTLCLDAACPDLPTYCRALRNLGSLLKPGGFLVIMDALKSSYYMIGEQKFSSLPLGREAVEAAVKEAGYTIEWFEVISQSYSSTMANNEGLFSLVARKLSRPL
# Phenylethanolamine N-methyltransferase (Homo sapiens), sequence (P11086 whole entry, looked up): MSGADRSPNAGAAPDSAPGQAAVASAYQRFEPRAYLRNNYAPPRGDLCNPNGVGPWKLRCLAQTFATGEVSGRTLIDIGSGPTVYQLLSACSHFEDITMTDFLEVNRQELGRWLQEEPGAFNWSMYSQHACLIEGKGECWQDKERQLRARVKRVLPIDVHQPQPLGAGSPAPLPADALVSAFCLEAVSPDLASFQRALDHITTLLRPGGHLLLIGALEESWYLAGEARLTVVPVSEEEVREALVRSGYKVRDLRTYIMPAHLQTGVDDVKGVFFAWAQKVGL
# Glycine N-methyltransferase (Homo sapiens), sequence (Q14749 whole entry, looked up): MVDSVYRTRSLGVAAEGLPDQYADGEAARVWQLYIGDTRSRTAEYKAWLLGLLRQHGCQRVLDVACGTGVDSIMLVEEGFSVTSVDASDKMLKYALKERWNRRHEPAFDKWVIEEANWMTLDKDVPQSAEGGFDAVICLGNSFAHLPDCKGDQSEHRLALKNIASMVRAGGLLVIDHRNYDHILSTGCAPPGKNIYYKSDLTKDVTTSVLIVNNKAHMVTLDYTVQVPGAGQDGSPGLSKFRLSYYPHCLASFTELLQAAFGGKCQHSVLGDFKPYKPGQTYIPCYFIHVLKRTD
# Histamine N-methyltransferase (Homo sapiens), sequence (P50135 whole entry, looked up): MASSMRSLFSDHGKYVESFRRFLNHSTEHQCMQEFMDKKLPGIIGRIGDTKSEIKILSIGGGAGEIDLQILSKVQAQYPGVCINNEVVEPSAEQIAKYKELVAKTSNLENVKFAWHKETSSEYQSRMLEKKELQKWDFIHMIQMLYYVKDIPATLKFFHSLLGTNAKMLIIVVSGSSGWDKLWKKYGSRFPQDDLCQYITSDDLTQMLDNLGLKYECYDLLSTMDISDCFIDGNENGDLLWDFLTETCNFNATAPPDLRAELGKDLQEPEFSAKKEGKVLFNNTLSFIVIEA
Structure (SMILES),"activity change, negative = inhibition [1]","activity change, negative = inhibition [2] [%]","activity change, negative = inhibition [3] [%]","activity change, negative = inhibition [4] [%]","activity change, negative = inhibition [5] [%]","activity change, negative = inhibition [6] [%]"
CCOC(=O)c1ccc(N2C(=O)CSc3c(c4ccccc4n3C)C2C(=O)NCc2ccccc2)cc1 (configuration not stated),8.93% (inactive),13.6,0.807,10.5,10.6,10.2
C[C@]12CCC[C@](C)(C(=O)O)C1[C@@H](O)[C@@H](O)C13CC(CCC12)C(CO)(O[C@@H]1O[C@H](CO)[C@@H](O)[C@H](O)[C@H]1O)C3 (some centres not stated),-23% (inactive),0,1.76,7.4,-7.28,3.45
COc1cccc(-c2ccc(C(=O)NCCN[S+](=O)([O-])c3cccs3)cc2)c1,1.95% (inactive),-8.51,-1.67,-4.59,-5.98,-13
CC1(C)CCC2(C(=O)OC3OC(COC4OC(CO)C(O)C(O)C4O)C(O)C(O)C3O)CCC3(C)C(=CCC4C5(C)CCC(O)C(C)(C(=O)O)C5CCC43C)C2C1O (configuration not stated),-56.4% (active),0,5.96,11.8,-7.28,4.84
O=C(Cn1nc2n(Cc3ccc(F)cc3)c(=O)c3ccccc3n2c1=O)c1cccc(Cl)c1,5.66% (inactive),4.51,0,7.94,-8.66,4.49
CN1C(=O)c2cc(C(=O)N3CCN(Cc4ccccc4)CC3)nn2CC1(C)C(=O)NCc1ccccc1 (configuration not stated),1.23% (inactive),5.09,0.749,4.84,6.08,-8.04
O=C(NCC1CCCCC1)c1cc(-c2cc(Cl)cc(Cl)c2)c2nncn2n1,-5.12% (inactive),-8.77,-5.46,-7.54,-13.3,-2.36
CC(C)CNc1ccnc(NCc2csc(-c3ccccc3)n2)n1,-4.4% (active),-6.48,6.91,-83.3,-36.8,-16.1
CCN1CCN(C(=O)Cn2nc(C)c3sc(-c4ccccc4)nc3c2=O)CC1,-3.83% (inactive),-9.13,-4.75,-2.34,-11.6,-11
CC(C)CCn1c(=O)c2ccccc2n2c(CCC(=O)NCCc3ccccc3)nnc12,3.9% (inactive),-7.17,0,6.82,-15,0.405
COc1ccccc1CNC(=O)c1nn(CC2CC2)c2c1CNCC2,-8.87% (inactive),-6.08,-7.04,-9.87,-14.1,-12.2
COC(=O)[C@]12C(=O)C(C)=C(O)[C@@]1(C)C(C)=CC1[C@@]34CC[C@@H](OC(C)=O)C(C)(C)C3[C@H](C[C@]12C)OC4=O (some centres not stated),5.51% (inactive),0,3.85,9.8,-6.73,3.04
